Measured values reported in publication PMC4336329 (PLoS ONE, 2015).
The campaign covered roughly 310,000 compounds. About 14,000 (4.5%) showed an effect of 50% or more. The effect is printed as a negative number. This is one part of a sample in which strong results are shown more often than they occur.

Molecular target: human ether-à-go-go-related gene (hERG) potassium channel (human, UniProt Q12809)
Test: primary screen, population patch clamp on CHO cells stably expressing hERG; higher = less effect of the substance
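Further: peak tail current of the secondary pulse compared with the same well before compound.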

human ether-à-go-go-related gene (hERG) potassium channel, sequence (Q12809 whole entry, looked up): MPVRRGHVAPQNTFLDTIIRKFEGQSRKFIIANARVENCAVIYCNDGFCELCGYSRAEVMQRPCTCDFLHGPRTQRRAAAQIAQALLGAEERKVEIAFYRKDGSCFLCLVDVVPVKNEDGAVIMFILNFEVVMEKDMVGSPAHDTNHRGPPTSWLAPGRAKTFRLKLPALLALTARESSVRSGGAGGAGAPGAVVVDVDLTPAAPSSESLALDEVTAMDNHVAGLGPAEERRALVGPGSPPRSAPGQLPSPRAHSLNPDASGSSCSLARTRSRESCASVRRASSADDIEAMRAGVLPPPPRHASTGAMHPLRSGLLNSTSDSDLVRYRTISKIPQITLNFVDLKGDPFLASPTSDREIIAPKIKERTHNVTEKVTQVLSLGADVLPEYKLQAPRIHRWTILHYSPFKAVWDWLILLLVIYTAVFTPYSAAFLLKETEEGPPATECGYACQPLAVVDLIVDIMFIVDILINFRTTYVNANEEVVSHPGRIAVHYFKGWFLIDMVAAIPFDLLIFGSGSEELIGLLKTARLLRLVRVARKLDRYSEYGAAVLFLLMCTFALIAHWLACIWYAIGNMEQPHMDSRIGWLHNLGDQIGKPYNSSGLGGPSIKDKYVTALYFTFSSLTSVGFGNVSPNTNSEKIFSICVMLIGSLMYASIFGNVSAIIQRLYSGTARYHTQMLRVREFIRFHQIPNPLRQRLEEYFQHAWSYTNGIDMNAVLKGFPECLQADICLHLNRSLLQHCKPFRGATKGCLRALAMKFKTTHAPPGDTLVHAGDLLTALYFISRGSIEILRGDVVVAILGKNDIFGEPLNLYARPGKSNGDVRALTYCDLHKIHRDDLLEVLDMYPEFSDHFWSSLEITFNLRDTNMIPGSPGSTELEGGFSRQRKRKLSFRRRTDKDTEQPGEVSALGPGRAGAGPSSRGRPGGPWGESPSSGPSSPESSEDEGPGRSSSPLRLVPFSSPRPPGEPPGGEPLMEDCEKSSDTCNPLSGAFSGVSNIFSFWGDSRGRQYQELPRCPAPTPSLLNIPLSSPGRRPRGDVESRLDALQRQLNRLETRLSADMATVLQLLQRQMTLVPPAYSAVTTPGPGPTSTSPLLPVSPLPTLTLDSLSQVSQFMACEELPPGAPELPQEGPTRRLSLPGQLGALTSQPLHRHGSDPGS

| Compound | hERG current change (%, negative = inhibition) at 10uM |
| --- | --- |
| CCNC(=O)N1CCCC(C(=O)c2ccc(OC)c(OC)c2)C1 (centres unmarked) | 20.8% |
| O=C(CN1CCN(C(=O)c2ccco2)CC1)Nc1ccccc1 | -13.9% |
| O=C(NCc1ccccc1)c1ccco1 | 2.34% |
| CCN(CC)CCNC(=O)c1cc2cc3ccc(OC)cc3nc2o1 | -18% |
| CCOC(=O)C1CCCN(c2nc3ccccc3nc2C(C#N)C(=O)OCCOC)C1 (centres unmarked) | -66% |
| COc1ccc(CN2CCN(Cc3ccco3)CC2)c(OC)c1.O=C(O)C(=O)O | -46.4% |
| COC(=O)c1cc2nc(-c3ccccc3)cc(C(F)(F)F)n2n1 | 19.7% |
| Cc1ccc(NC(=O)NCCCN2CCOCC2)cc1 | 4.63% |
| CN1CCc2c(sc(NC(=O)C3CCN(S(=O)(=O)c4cccs4)CC3)c2C(N)=O)C1.Cl | -30.8% |
| Cc1cnc(NC(=O)C2(c3ccccc3)CC2)s1 | 7.07% |
| CC1=NN(/C(=N\c2nnc(C)s2)Nc2ccccc2)[C@H](c2ccc(C)cc2)S1 | -13.5% |
| Cc1ccc(NC(=O)c2nc[nH]c2C(=O)NCCCCCNC(=O)OC(C)(C)C)cc1 | -15.2% |
| Cc1ccc(N2CCN(C(=O)c3cccs3)CC2)c(C)c1 | -10.6% |
| CC1CCCC(C)N1C(=O)COC(=O)c1c[nH]c2ccccc12 (centres unmarked) | -5.3% |
| Cc1ccc(C(c2nnnn2CC2CCCO2)N2CCN(C)CC2)cc1.Cl (centres unmarked) | -7.48% |
| Cc1c(C(=O)N2CCC(N3CCSCC3)CC2)oc2c(F)cccc12 | -34.9% |
| CCOc1ccc(Cc2nnc(N)s2)cc1OCC | -6.21% |
| Cc1c(Cl)c([N+](=O)[O-])nn1CC(=O)NC(C)C1CC2CCC1C2 (centres unmarked) | -12.9% |
| Cc1ccc(-n2cc(CNCCN3CCOC3=O)c(-c3ccc(F)cc3)n2)cc1 | -63.2% |
| C=CCOc1nc2c(c(=O)n(Cc3ccc(Cl)cc3)c(=O)n2C)n1C | -2.66% |
| COc1cc2c(C(=O)N3CCN(C4CCCCC4)CC3)cn(CC(C)C)c(=O)c2cc1OC | -63.3% |
| CC1CCCCC1NC(=O)COn1nnc2ccc(Cl)cc21 (centres unmarked) | -14.3% |
| Cl.N=c1sccn1CC(=O)Nc1ccc(SC(F)F)cc1 | -62.1% |

| Compound | hERG current change (%, negative = inhibition) at 10uM |
| --- | --- |
| CC1CC(C)CN(S(=O)(=O)c2ccc3c(c2)oc(=O)n3CC(=O)N(C)Cc2ccccc2)C1 (centres unmarked) | 7.04% |
| Cc1ccc(OCC(=O)N/N=C/c2cn(C)c3ccccc23)cc1 | 10.2% |
| Cn1cc(S(=O)(=O)N2CCCC2)cc1C(=O)NCCc1ccccc1 | -2.66% |
| Cl.OC(COc1ccc(Br)cc1)CN1CCCC1 (centres unmarked) | -24.3% |
| CCN1CCCC1CN(Cc1cc2cc(C)ccc2[nH]c1=O)C(=O)Nc1ccccc1OC (centres unmarked) | -60% |
| Cn1c(=O)n(C)c2cc(NS(=O)(=O)c3ccc(F)cc3)ccc21 | 1.38% |
| O=C(NCc1ccccc1)NS(=O)(=O)c1ccccc1Cl | -4.3% |
| COc1ccc(C(=O)Nc2ccc(NC(=O)c3cccs3)cc2)cc1Cl | 27.5% |
| Cc1ccc(C)c(N2CC(C(=O)O)CC2=O)c1 (centres unmarked) | -2.08% |
| CN(C)CCCN(C(=O)c1ccc(S(=O)(=O)N(C)C)cc1)c1nc2ccc(F)cc2s1.Cl | -32.9% |
| CCOC(=O)c1cc2c(=O)n3ccccc3nc2n(C(C)C)c1=NC(=O)c1ccncc1 | -67.5% |
| CCOC(=O)c1c(C)oc2c1cc(NS(=O)(=O)c1ccc(C(=O)O)cc1)c1ccccc12 | -60.7% |
| Cc1cc(NC(=O)CSc2ccc3nnc(-c4ccccn4)n3n2)no1 | -6.72% |
| CCC(C)[C@H](NC(=O)[C@H](Cc1ccccc1)n1c(=O)[nH]c2ccccc2c1=O)C(=O)NCC1CCC(C(=O)O)CC1 (some centres unmarked) | 20.4% |
| COc1ccc(NC(=O)C(=O)NNC(=O)C(C)Oc2ccc(Cl)cc2Cl)cc1 (centres unmarked) | 19% |
| CCCCNC(=O)/C=C/c1ccc(S(=O)(=O)Nc2ccc(OC)cc2)cc1 | 3.52% |
| CC(=O)N1CCC2(CC1)C/C(=N\NC(=S)Nc1ccccc1F)c1cc(O)ccc1O2 | -69% |
| O=C(NC1CCN(C(=S)Nc2ccc(F)cc2)CC1)c1ccco1 | -39% |
| CCCn1c(N)c(N(CCOC)C(=O)c2ccc(N(C)S(=O)(=O)c3ccc(C)cc3)cc2)c(=O)[nH]c1=O | 7.32% |
| c1ccc2c3c([nH]c2c1)-c1[nH]ncc1CC3 | 1.38% |
| CC(C)c1ccc(-c2c(NCCc3ccccc3)c(=O)c2=O)cc1 | 22.1% |
| COc1ccc(-c2cc3c(=O)n(CC(=O)NCCCN4CCN(Cc5ccccc5)CC4)ncn3n2)cc1 | -54.8% |
| O=C(O)C1CCCCC1C(=O)Nc1cc(Cl)ccc1Cl (centres unmarked) | 10.3% |

| Compound | hERG current change (%, negative = inhibition) at 10uM |
| --- | --- |
| CCN1CCN(c2cc(C)c3cc(NC(=S)N4CCCC(C)C4)ccc3n2)CC1 (centres unmarked) | -51.3% |
| Cc1ccc(-c2nnc(SCC(N)=O)n2C)cc1 | -0.685% |
| Cc1ccc(NC(=O)CCC(=O)c2cccs2)cc1F | 2.31% |
| COc1ccc(S(=O)(=O)N2CCCCCC2)cc1NC(=O)CN1C(=O)NC(C)(c2ccccc2)C1=O (centres unmarked) | -31.4% |
| CC(NC(=O)C1CCC(=O)N1Cc1ccccc1Cl)c1ccccc1 (centres unmarked) | 12.8% |
| CCn1cc(C(=O)O)c(=O)c2cnc(N3CCNCC3)nc21 | -65.4% |
| O=C(CCCN1C(=O)/C(=C\c2ccccc2)SC1=S)Nc1ccc(O)cc1C(=O)O | 18.1% |
| CC(C)C(=O)Nc1ncc(Cc2ccc(Cl)cc2)s1 | 6.53% |
| CC(C)=CC(=O)OCC(=O)Nc1cc([N+](=O)[O-])ccc1F | 0.461% |
| O=C(NCC(c1cccnc1)N1CCN(c2ccc(F)cc2)CC1)c1ccc2c(c1)OCO2 (centres unmarked) | -65.3% |
| COc1ccc(NC(=O)COC(=O)c2ccc(NS(=O)(=O)/C=C/c3ccccc3)cc2)cc1 | 0.149% |
| COc1ccc(CCNC(=O)c2cc3c(=O)n4ccccc4nc3n(C3CCCCC3)c2=N)cc1OC | -76.6% |
| COc1ccc(S(=O)(=O)N2CCOCC2)cc1NC(=O)CSc1nnc(C2CC2)n1C1CC1 | 2.57% |
| O=C(NCc1ccco1)C1CCN(C(=O)c2cc3sccc3n2Cc2ccc(F)cc2)CC1 | -68.5% |
| Cc1ccc(NC(=O)Cn2ccsc2=N)cc1S(=O)(=O)N(C)C.Cl | -13.4% |
| O=C(NCCc1ccccc1)c1ccc(CS(=O)(=O)c2ccc(Br)cc2)o1 | 10.2% |
| O=C(CCc1nnc(CCc2ccccc2)o1)N1CCCCC1CCn1cccn1 (centres unmarked) | -51.1% |
| CC(C)CCN1CCN(Cc2cccc3nonc23)CC1CCO (centres unmarked) | -16.7% |
| O=C(CCc1nc(-c2ccccc2)no1)NCc1ccccc1CN1CCOCC1 | -10.5% |
| CCOC(=O)N1CCN(C(=O)CCC2CCCC2)CC1 | 9.89% |
| Cc1ccnc(NCc2ccccc2O)c1 | 14.6% |
| CN1C(CC(=O)Nc2ccc(Cl)cc2Cl)c2ccccc2CC1(C)C (centres unmarked) | -76.7% |
| CCOc1ccc(/C=C2\SC(=S)N(CCC(=O)O)C2=O)cc1 | 3.03% |

| Compound | hERG current change (%, negative = inhibition) at 10uM |
| --- | --- |
| O=C(NCc1cccc(Br)c1)c1cc(-c2ccccc2)nn1CC1CC(c2cccnc2)=NO1 (centres unmarked) | -62.8% |
| COC(=O)c1cc2c(N)c(C(=O)c3ccccc3)sc2nc1C(OC)OC | 0.631% |
| COc1ccc(NC(=O)CCCC2=NS(=O)(=O)c3ccccc3N2)cc1 | 17% |
| CCN(C(=O)COC(=O)C1CCN(S(=O)(=O)c2cccs2)CC1)c1ccccc1 | 22% |
| N=c1c(-c2nc3ccccc3[nH]2)cc(C(=O)c2ccco2)nn1-c1ccccc1 | -59.5% |
| CCOc1ccccc1NC1=C(Cl)C(=O)N(c2ccc(OC)cc2)C1=O | -10.4% |
| COc1ccccc1OCC(=O)N(Cc1nnc(-c2ccccc2Cl)o1)C1CC1 | -44.2% |
| O=C(CNC(=O)c1ccc([N+](=O)[O-])cc1)c1ccccc1 | -6.36% |
| COc1cccc(-c2nnc3n2N=C(c2cccc(Br)c2)CS3)c1 | 6.32% |
| CC(C)c1nnc(NC(=O)c2ccc(S(=O)(=O)N3CCOCC3)cc2)s1 | 6.52% |
| Cc1ccc(OCC(=O)N2CCc3ccccc3C2)c(C)c1 | -16.1% |
| CN(C)/C=C1\SC(=S)N(c2ccc(Br)cc2)C1=O | -4.75% |
| COc1ccc(NC(=O)c2ccccc2NC(=O)c2ccco2)cc1 | 18.5% |
| COc1cccc(CN(CC(=O)NCC2CCCO2)C(=O)CCC(=O)Nc2cc(C)on2)c1 (centres unmarked) | -0.822% |
| COc1cc2c(cc1OC)CN(C(=O)COc1ccc(C)c(C)c1)CC2 | -11.9% |
| COC(=O)c1ccc(C23CC4(C2)[C@H](CN(Cc2cccnc2)[C@@H]4c2ccccc2)C3c2ccccc2)cc1 (some centres unmarked) | 12.8% |
| COc1ccc(-c2noc(CCC(N)=O)n2)cc1OC | 3.66% |
| N#CCCN1CCN(C(=S)c2ccc(-c3cc(Cl)ccc3Cl)o2)CC1 | -12.3% |
| O=C(N/N=C/c1cccc([N+](=O)[O-])c1)C1CC(=O)N(c2ccc(F)cc2)C1 (centres unmarked) | -65.8% |
| O=C(NCCOc1nc(N2CCCCC2)nc(N2CCOCC2)n1)Nc1ccccc1 | -0.098% |
